Screening data (PubChem)
NIH3T3 tox = NIH 3T3 cell cytotoxicity | AID 1345082 | NIH 3T3 viability, CellTiter-Glo ATP luminescence, 48-72 h | Potency, µM (titrated, usually from 96.7 µM), inactives show at the top dose activity change, negative = cytotoxicity, most hits filed as inhibitors | hit rate 4.3% among 94,000; note: nearly all actives have a fitted effect of over 55% in size
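Viability of NIH 3T3 cells after 48 or 72 hr compound treatment at 37 °C was assessed by CellTiter-Glo, with luminescence imaged following a 10 min room-temperature step.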
GPT2 inhibitor = inhibitors of human GPT2 alanine aminotransferase. hit rate 0.25% among 100,000. AID 1671188. Recombinant GPT2, coupled pyruvate oxidase/HRP Amplex Red fluorescence. Potency, µM (series often up to 57.7 µM), inactives show at the highest dose activity change, negative = inhibition, actives largely listed as inhibitors. Q8TD30; note: nearly all actives have a fitted effect of over 60% in size
Target sequence (Q8TD30 whole entry, looked up): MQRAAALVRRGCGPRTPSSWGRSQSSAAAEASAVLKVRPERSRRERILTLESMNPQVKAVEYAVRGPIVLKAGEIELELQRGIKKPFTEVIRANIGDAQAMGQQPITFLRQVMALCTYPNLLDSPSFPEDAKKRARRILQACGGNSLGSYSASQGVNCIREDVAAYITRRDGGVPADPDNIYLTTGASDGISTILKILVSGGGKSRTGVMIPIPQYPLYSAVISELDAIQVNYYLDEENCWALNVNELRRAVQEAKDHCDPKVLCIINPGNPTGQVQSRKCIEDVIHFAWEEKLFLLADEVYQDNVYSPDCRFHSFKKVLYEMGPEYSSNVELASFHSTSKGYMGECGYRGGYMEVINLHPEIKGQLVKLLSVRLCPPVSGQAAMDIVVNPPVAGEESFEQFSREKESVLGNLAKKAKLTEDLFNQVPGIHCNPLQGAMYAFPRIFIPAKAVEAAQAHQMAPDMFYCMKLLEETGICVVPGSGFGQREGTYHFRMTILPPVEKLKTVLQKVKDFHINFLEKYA
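Fluorescence read-out: pyruvate from GPT2 turnover coupled to pyruvate oxidase, HRP and Amplex Red (0.2mM ThPP, 0.2U/mL PO and HRP, 50uM Amplex final). Substrates 250uM a-KG, 2mM L-alanine; enzyme 10ng/uL; 30 min RT.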
FLuc inh = blocks purified firefly luciferase enzyme activity. Potency, µM (series often up to 115 µM), usual class: inhibitors. AID 1347043. P08659. purified P. pyralis luciferase, luminescence, biochemical. hit rate 2.5% among 76,000; note: nearly all actives have a fitted effect of over 65% in size
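Inhibitors were tested against purified firefly luciferase in a biochemical, low-substrate format (both substrates at 10uM) and luminescence measured with a CCD imager.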
hNpr1 antagonist = blocks ANP-stimulated signaling of human Npr1 receptor; P16066; HEK293 hNpr1 GloSensor cGMP, ANP-stimulated luminescence; Potency, µM (highest dose often 46.3 µM), inactives show top-dose activity change, negative = inhibition, actives largely listed as inhibitors; hit rate 1.6% among 76,000; calls by dose curve; note: nearly all actives have a fitted effect of over 60% in size
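Compound pre-incubated 30 min at room temperature on GloSensor-loaded HEK293 cells stably carrying hNpr1 and the pGS-40F cGMP biosensor. Stimulation uses hNppA at 0.1 nM final; luminescence is taken at baseline and 20 min post-agonist.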
HEK293 tox = cytotoxic compounds in HEK 293 cells; HEK 293 viability, ATP luminescence (CellTiter-Glo), 48-72 h; Potency, µM (top dose mostly 115 µM), for the others: at the top dose activity change, negative = cytotoxicity, most hits filed as inhibitors; hit rate 6.6% among 94,000; AID 1345083; note: nearly all actives have a fitted effect of over 60% in size
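Pintool-delivered compounds were incubated with HEK 293 cells (250 cells/well) at 37 degree Celsius for 48 or 72 hr. ATP-dependent luminescence (CellTiter-Glo) then reported remaining viable cells.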
Numbers without * were called inactive; i = inactive; ? = inconclusive; . = no result shown; ! = not active in a repeat; [ ] = dose if it differs, or a comment. A selection: hits, their analogues and other compounds. The true share with any hit is near 10%. Unless noted, calls come from the whole dose curve; as a rule, active = well fitted curve in the direction sought with a large enough effect; inconclusive = small, poorly fitted or top-dose-only effect, or another doubt; inactive = no such curve, though single readings can be large; an effect the other way counts as inactive or inconclusive. % is set by controls: 0 for no effect and ±100 for the full control effect; potency is the fitted concentration of half-maximal effect.

SMILES	NIH3T3 tox	GPT2 inhibitor	FLuc inh	hNpr1 antagonist	HEK293 tox
COc1cc2c(cc1OC)C(CNC(=O)c1ccco1)N(C(=O)Nc1cccc(F)c1)CC2 (centres undefined)	-19%	-9%	i	1%	45µM*
Clc1ccc(-c2cnc3n2C[C@H](CNCc2ccc4c(c2)OCO4)OC3)cc1	?	-6%[88.5 µM]	i	?	89µM*
CCOc1ccc(NC(=O)c2cc(-c3ccc[nH]3)n[nH]2)cc1	1%	4%	7.1µM*	3%	6%
Cc1noc(C)c1Cc1ccc(C(=O)N2CCC(OCCOc3ccccc3)CC2)o1	?	-2%	.	.	40µM*
Cc1ccc([S+](=O)([O-])N2CCN(c3nccc(Nc4ccccc4F)n3)CC2)cc1	?	i	.	.	32µM*
CCOC(=O)[C@@H]1[C@@H](OC)C(=O)N(C)C12CCN(C(=O)OCC(C)(C)C)CC2	?	.	.	.	-19%
O=C(c1ccc2nc(-c3ccc(F)cc3)cn2c1)N1CCC(F)CC1	-26%	3%	i	-10%	?
C=CCCC(=O)N1CCC(=O)N(CCC#N)C[C@H]2COc3cc(OC)ccc3[C@H]21	?	.	.	.	-5%
CC#CCn1cc2c3c(cccc31)[C@H](CC(C)C)N[C@H](C(=O)NC1CCCC1)C2	35µM*	-4%[88.5 µM]	i	-9%[70.6 µM]	45µM*
Cc1ccc(-c2ncc(NC(=O)Cc3ccccc3C)cn2)cc1	-12%	3%	?	-16%	?
O=C(Cc1c[nH]c2ncc(-c3cccnc3)cc12)NCCc1ccccc1	22µM*	0%[88.5 µM]	i	-12%[70.6 µM]	?
CCN1c2cc(C(=O)Nc3ccc(OC)cc3C)ccc2C(=O)N2CCCCCC21 (centres undefined)	-22%	i	i	-6%	?
COCc1ccc(C(=O)N2CCCC(CCc3cccc(OC)c3)C2)o1 (centres undefined)	?	i	i	1%	79µM*
CN(C)[S+](=O)([O-])c1ccc2c(c1)OCCN(Cc1cccc(Cl)c1)C2	?	-12%[88.5 µM]	i	-23%[70.6 µM]	79µM*
CCc1nc2c(c(-c3ccc(Cl)cc3)n1)CN(S(=O)(=O)c1ccccc1)CC2	20µM*!	1%	i	2%	5%
COc1ccc(C(=O)N[C@@H]2CN(Cc3ccccc3)C[C@H]2CO)cn1	?	i	i	4%	28µM*
Cc1noc(-c2ccc(OC3CN(C(=O)c4cccc5[nH]ccc45)C3)cc2)n1	?	-6%	35µM*	?	?
COC(=O)c1ccc2nc(CO[C@H]3CN(Cc4ccc5ccccc5n4)C[C@H]3F)[nH]c2c1	?	-11%[88.5 µM]	?	1%[70.6 µM]	100µM*
c1cnc2nc([C@H]3CCN(C4CCCCC4)C3)[nH]c2c1	2%[230 µM]	1%[88.5 µM]	28µM*	4%[70.6 µM]	-14%[230 µM]
CCOc1ccccc1C(=O)N1CCC2(CC1)CN(c1ncccn1)CC2CO (centres undefined)	-20%	i	i	-6%	-5%
Cc1cnc(C2CCOCC2)n1CCNC(=O)c1cccn1C	4%	i	.	.	-2%
C=CCCOC(=O)N1C[C@@H](C(N)=O)[C@@H]2Oc3c(C)cccc3[C@@H]21	?	.	.	.	-11%
COc1ccc(C(=O)NC2CCN(c3cc(-c4ccccc4)[nH]n3)CC2)c(OC)c1	?	i	i	-5%	79µM*
O=C1NCCCCCN(C(=O)CC2CCCC2)[C@@H]2C[C@@H](C(=O)N3CCc4ccccc4C3)C[C@H]12	?	i	i	-11%	32µM*
COc1ccc(-c2ccnc(N[C@H]3CO[C@H]4[C@@H]3OC[C@@H]4NC(=O)c3ccc4c(c3)OCO4)n2)cc1	?	0%	i	?	32µM*
SMILES	NIH3T3 tox	GPT2 inhibitor	FLuc inh	hNpr1 antagonist	HEK293 tox
CCCCCC(=O)N1c2cccc3c2[C@@H](C[C@H]1C(N)=O)CN(Cc1ccc(OC)cc1)C3=O	?	-5%[27.3 µM]	.	.	?
CCOc1ccc(-c2cc3c(=O)n(CCNC(=O)c4ccc(C)c(C)c4)ccn3n2)cc1	-10%	i	i	8%	3%
CC(C)NC(=O)c1cnc2n[nH]c(-c3ccccc3)c2n1	-28%[174 µM]	3%[88.5 µM]	i	-2%[70.6 µM]	?
Cc1cccc(-c2noc([C@@H]3C[C@@H](O)CN3Cc3ccc(Cl)cc3)n2)c1	?	2%[88.5 µM]	63µM*	-16%[70.6 µM]	100µM*
Cc1ccc(-c2noc([C@@H]3C[C@@H](O)CN3Cc3cccnc3)n2)cc1F	?	-6%[88.5 µM]	?	?	63µM*
COc1cccc(CNC(=O)Cn2c(N3CCc4ccccc4C3)nc(C)cc2=O)c1	-44%	i	i	-4%	45µM*
CCc1nc2c(c(-c3ccc(Cl)cc3)n1)CN(Cc1ccc(C)cc1)CC2	25µM*	i	i	-1%	?
COc1ccc(CCC(=O)N2CCC3(CC2)CC(Cc2nc(-c4cccnc4)no2)CCO3)cc1 (centres undefined)	?	i	i	?	?
O=C1CCN(C(=O)C2CCCC2)CCCC(c2nc(-c3ccccc3)no2)CCN1 (centres undefined)	4%	i	i	-5%	?
Cc1cccc(C)c1-c1nnc2ccc(C(=O)NCc3cccs3)cn12	-21%	0%	.	.	?
CC(=O)N1CCN(c2cc(-c3noc([C@@H]4CCCN4Cc4ccc(N(C)C)cc4)n3)ccn2)CC1	-30%	-2%	i	-1%	18µM*
CCN1c2cc(C(=O)Nc3cccc(SC)c3)ccc2C(=O)N2CCCCCC21 (centres undefined)	22µM*	i	i	?	22µM*
Cc1cc(-c2nccc3c(=O)cc(N(C)c4ccccc4)oc23)ccn1	10µM*	2%[88.5 µM]	i	-1%[70.6 µM]	?
COc1cc(F)ccc1C(C(=O)O)N1CCC(Oc2cccc(F)c2)CC1 (centres undefined)	-8%	5%[11.5 µM]	i	7%	-1%
COc1ccc(-n2nc(C3CCN(Cc4ccc(OC(F)(F)F)cc4)CC3)[nH]c2=O)cc1	-1%	i	i	?	?
O=C(C1CCCC1)N1CC2(CCN(CC3CC3)CC2)Cc2ccccc21	?	-3%	.	.	?
CN(Cc1ccc(-c2ccccc2)cc1)C(=O)c1ccccc1	?	i	?	?	?
CN(Cc1cccc(C(F)(F)F)c1)C(=O)c1ccccc1Cl	89µM*	i	i	-4%[70.6 µM]	56µM*
Cc1ccc(C2Cn3nnc(C(=O)N4CCC(C(=O)NCc5cccs5)CC4)c3CO2)cc1 (centres undefined)	3%	-3%	35µM*	3%	5%
COc1ncccc1-c1nccc2c(=O)cc(N(C)C3CCOCC3)oc12	?	1%[88.5 µM]	i	-4%[70.6 µM]	-18%[172 µM]
O=C(NCC1CC1)C1CCCCN1Cc1ccc(-c2cccs2)cc1 (centres undefined)	18µM*	2%	.	.	?
O=C1CN(S(=O)(=O)c2ccc(F)cc2)CC(O)CN1CCCc1ccccc1 (centres undefined)	-29%	.	.	.	?
